# In PubChem BioAssay (NCATS):
# Records with an inconclusive call do not appear. Entries that show only a call come without a potency. Values without a mark were called inactive. Activity calls are given as the source filed them. Calls come from the whole dose curve; as a rule, active = well fitted cell-killing curve with a large enough effect; inconclusive = small, poorly fitted or top-dose-only effect, or effect the other way; inactive = flat fitted curve, though single readings scatter.
# Test system: HeLa
# Experiment: Primary qHTS to identify gynecologic anti-cancer compounds using libraries of approved drugs and bioactive compounds (AID 1345084); note: nearly all actives have a fitted effect of over 55% in size
# Details: Gynecologic cancer cell panel viability, ATPlite luminescence, 48 h; series mostly up to 57.5 µM
# Procedure, shortened: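 Cytotoxicity screen measuring ATP content by luciferase luminescence. Each compound is applied at five concentrations for 48 h at 37 C with 5% CO2.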
SMILES,Potency,"activity change, negative = cytotoxicity"
C[C@]12CCC[C@](C)(C(=O)O)C1CCC13C=C(CO)C(CCC12)C3 (some centres undefined),inactive,–
O=C(c1ccc(C#Cc2cccc(F)c2)cn1)N1CC2CC2C1 (centres undefined),inactive,–
C[C@H]1[C@H](C)CC[C@]2(C(=O)O)CC[C@]3(C)C(=CC[C@@H]4[C@@]5(C)C[C@@H](O)[C@H](O)[C@@](C)(CO)[C@@H]5CC[C@]43C)[C@H]12,inactive,–
C/C=C/C=C/C(CC(=O)O)Nc1ccc(C=O)cc1 (centres undefined),inactive,–
C[C@@H]1O[C@@H](O[C@H]2[C@H](OC(=O)[C@]34CCC(C)(C)C[C@H]3C3=CCC5[C@@]6(C)C[C@H](O)[C@H](O[C@@H]7O[C@H](CO)[C@@H](O[C@@H]8O[C@H](CO)[C@@H](O)[C@H](O)[C@H]8O)[C@H](O)[C@H]7O)[C@@](C)(CO)C6[C@H](O)C[C@@]5(C)[C@]3(C)C[C@H]4O)OC[C@H](O)[C@@H]2O)[C@H](O)[C@H](O)[C@H]1O[C@@H]1OC[C@@H](O)[C@H](O[C@@H]2OC[C@](O)(CO)[C@H]2O)[C@H]1O (some centres undefined),–,5.03% [at 6.55 µM]
CC(C)(O)c1ccc2c(c1)C(=O)CC1[C@](C)(CO)CCC[C@]21C (some centres undefined),inactive,–
CC(=O)C1CCC2(C)C3=C(CCC12C)C1(C)CCC(=O)C(C)(C)C1CC3 (centres undefined),inactive,–
C[C@@H]1C/C=C/C=C\C=C\C=C\[C@H](O[C@@H]2O[C@H](C)[C@@H](O)[C@H](N)[C@@H]2O)C[C@@H]2O[C@](O)(C[C@@H](O)C[C@H]3O[C@@H]3/C=C/C(=O)O1)C[C@H](O)[C@H]2C(=O)O,inactive,–
COC(=O)C[C@@H]1C(C(=O)O)=CO[C@@H](O[C@@H]2O[C@H](CO)[C@@H](O)[C@H](O)[C@H]2O)/C1=C\COC(=O)/C=C\c1ccccc1,inactive,–
